The campaign covered roughly 52,000 compounds. About 1,700 (3.3%) were called active. The sample holds actives, similar compounds and a random draw of the others, so the mix is not that of the screen. Values without a mark were called inactive. No stated cut-off is given here; in the data, active means survival mostly below about 52% (no sharp cut-off); inactive means mostly above about 56%.
System: Wild type
Experiment: growth inhibition of S. aureus wild type versus tarO mutant, primary screen, teichoic acid synthesis inhibitors, RN4220, OD600 (AID 463173)
Settings: S. aureus RN4220 wild type/DeltatarO growth, OD600, 18 h, hits give low values, screened at 18.75 µg/mL (by protocol)

Row | SMILES | survival
1 | Cc1ccc(-n2ncc3c(NC(C)c4ccccc4)ncnc32)cc1 (centres undefined) | 73%
2 | Cc1ccc2[nH]c3c(=O)n(CC(=O)N(C)Cc4ccccc4)ncc3c2c1 | -3% (active)
3 | COc1cc(OC)c(Nc2nc3ccccc3nc2-n2nc(C)cc2C)cc1Cl | 80%
4 | COc1cc(/C=C(\C#N)c2nc3ccccc3[nH]2)ccc1OCc1cccc(C(F)(F)F)c1 | 66%
5 | Cc1ccc2nc(/C(C#N)=C/c3ccccc3F)[nH]c2c1 | 46%
6 | CC(=O)Nc1ccc(NC(=O)c2c(C)nn(-c3ccccc3)c2-n2cccc2)cc1 | 80%
7 | CCCCC(CC)Cn1c(Oc2ccccc2)nc2c1c(=O)n(C)c(=O)n2C (centres undefined) | -2% (active)
8 | CCOc1ccc(CN2CCN(C(=O)c3ccco3)CC2)cc1 | 103%
9 | CCOc1ccc(S(=O)(=O)c2c(C(=O)c3ccc(CC)cc3)cnc3ccc(C)cc23)cc1 | 87%
10 | CCOc1ccccc1C(=O)Nc1c(NC)c2ccccc2oc1=O | 76%
11 | CCCCOC(=O)c1c(C)oc2ccc(NS(=O)(=O)c3ccc(F)cc3C)cc12 | 1% (active)
12 | COc1ccc(CCNc2ncnc3c2cnn3-c2ccc(C)cc2)cc1 | 71%
13 | CCc1ccc(NC(=O)c2cc3nc(-c4ccc(C)cc4)cc(C(F)(F)F)n3n2)cc1 | 60%
14 | CC(C)OCCCn1c(SCC(=O)c2ccccc2)nc2c(sc3ccccc32)c1=O | 72%
15 | Cc1cc(-n2c(C)nc3ccccc3c2=O)ccc1NC(=O)c1ccc(C)c([N+](=O)[O-])c1 | 10% (active)
16 | COc1ccc(CNC(=O)C(C)Sc2nc(-c3ccccc3)cc(C(F)(F)F)n2)cc1 (centres undefined) | 149%
17 | O=C(c1cccs1)N1CCCn2c1nc1ccccc12 | 106%
18 | Cc1ccc(CCNC(=O)c2c(C)oc3nc(C)nc(N4CCOCC4)c23)cc1 | 124%
19 | Cc1ccc(C)c(N2CCN(C(=O)Cn3ncc4c(=O)oc5ccccc5c43)CC2)c1 | 71%
20 | CCc1ccc(CNC(=O)C2COc3ccc(OC)cc3C2)cc1 (centres undefined) | 93%
21 | Cc1ccc(Sc2c(C)nn(C(=O)COc3ccc(F)cc3)c2C)cc1 | 85%
22 | CC(C)(C)OC(=O)N1CCC(c2nnc(SCc3ccccc3)o2)CC1 | 83%
23 | COc1ccc(C2=NC(c3ccncc3)=Nc3ccc(Br)cc3N2)cc1 | 94%
24 | CCOC(=O)CSc1nc2cc3c(cc2c(=O)n1CCCCCC(=O)NCc1ccc2c(c1)OCO2)OCO3 | 81%

Row | SMILES | survival
25 | COc1cc(NC(=O)CC2C(=O)N(c3cccc(C)c3)C(=O)N2Cc2cccs2)cc(OC)c1 (centres undefined) | 53%
26 | COc1cc(OC)c(NC(=O)CCCn2nc(C)c3c(C)n(-c4ccccc4)nc3c2=O)cc1Cl | 0% (active)
27 | Cc1cc(C)cc(-n2ccn(CC(=O)Nc3ccccc3F)c(=O)c2=O)c1 | 82%
28 | COc1ccc(S(=O)(=O)Nc2ccc(-c3cn4ccsc4n3)cc2)cc1C | 133%
29 | COc1ccc(Nc2nc(N)nc(CSc3nc4ccccc4s3)n2)cc1 | 35%
30 | CCOC(=O)c1ccc(NC(=O)CSc2ccc(-c3ccccn3)nn2)cc1 | 90%
31 | CCc1c(C)nc2nncn2c1Nc1ccc(C)c(F)c1 | 83%
32 | O=C(c1ccc2c(Cl)c3c(nc2c1)CCCC3)N1CCN(c2ccccc2)CC1 | 0% (active)
33 | CCOC(=O)c1noc2ncn(CC(=O)Nc3ccc(F)cc3Cl)c(=O)c12 | -6% (active)
34 | COc1cc(-c2nc(SCC(=O)Nc3ccc(C)cc3)c(-c3ccc(F)cc3)[nH]2)cc(OC)c1OC | 106%
35 | CCc1ccc(NCc2cc3cc(OC)c(OC)cc3n(CC(=O)Nc3cc(C)ccc3C)c2=O)cc1 | 63%
36 | CCCCCn1c(CNC(=O)c2ccc(F)cc2)nc2ccccc21 | 90%
37 | NCC1OCCc2ccccc21 (centres undefined) | 114%
38 | O=C(C1CCN(c2nc3ccccc3[nH]2)CC1)N1CCN(c2ccccc2)CC1 | 85%
39 | Cc1cccc(OC(=O)c2cc(-c3ccc(C)c(C)c3)on2)c1 | -7% (active)
40 | N#C/C(=C/C=C/c1ccco1)c1nc2ccccc2[nH]1 | 113%
41 | COC(=O)c1cc(S(=O)(=O)N2CCN(c3ccc(F)cc3)CC2)cn1C | -6% (active)
42 | Cc1ccc(NC(=O)C(Cc2ccccc2)n2cccc2)cc1 (centres undefined) | 96%
43 | O=C(C1CCN(c2ncnc3c2nc2n3CCCCC2)CC1)N1CCN(c2ccc(Cl)cc2)CC1 | 55%
44 | CCc1ccccc1Nc1nn2c(=O)c3ccc(C(=O)NCc4ccc(C)cc4)cc3nc2s1 | 92%
45 | COc1ccc(NC(=O)c2c(NC(=O)c3ccc(Br)cc3)sc3c2CCCC3)cc1 | 157%
46 | CN(c1ncnc2onc(-c3cccc(Cl)c3)c12)C1CCCCC1 | -1% (active)
47 | CC1=C(C(=O)Nc2ccccc2)C(c2ccc(O)cc2)n2nc(SCc3ccccc3)nc2N1 (centres undefined) | 115%
48 | Cc1ccc(-c2nc(-c3cccs3)c(-c3cccs3)[nH]2)cc1 | 76%

Row | SMILES | survival
49 | COc1ccc(CCNS(=O)(=O)c2ccc(F)c(C(=O)Nc3ccc(Cl)cc3)c2)cc1OC | 126%
50 | O=C(c1ccccc1)N1CCC(c2nc3c(nnn3Cc3ccccc3)c(=O)[nH]2)CC1 | 0% (active)
51 | Cc1ccc2c(c1)sc1nc(=O)n(-c3ccc(Cl)cc3)c(=O)n12 | 77%
52 | Cc1nc2sc(C(=O)NCc3ccc(Cl)cc3)c(NC(=O)c3ccccc3)c2c(C)c1C | 86%
53 | Cc1nnc(NC(=O)CSc2nccn2Cc2ccc(Cl)cc2)s1 | 118%
54 | Cc1ccc(CNC(=O)CSc2nc3ccsc3c(=O)n2-c2ccc(Br)cc2)cc1 | 14% (active)
55 | COc1ccc(C)cc1NC(=O)N(Cc1ccc(C)o1)C1CCN(C(C)=O)CC1 | 0% (active)
56 | CCCCn1cnc2cc(NCc3ccccc3Cl)ccc21 | -16% (active)
57 | CC(=O)Nc1ccccc1-c1nc2cc(C#N)c(C#N)cc2[nH]c1=O | 108%
58 | CCCCCn1c(CNC(=O)c2ccccc2)nc2ccccc21 | 89%
59 | COc1ccc(C)cc1NC(=O)N1CCN(c2cc(-c3noc(C)n3)ccc2C)CC1 | 85%
60 | COC(=O)c1sc2cccc(F)c2c1S(=O)(=O)N1CCN(c2cccc(C)c2)C(C)C1 (centres undefined) | 87%
61 | Cc1c(C(=O)N(C)C)sc2c1c(=O)n(-c1ccccc1C(F)(F)F)c(=O)n2Cc1ccccc1C#N | 66%
62 | COCCNc1c(-c2ccc(N)cc2)nc2ccc(C)cn12 | 101%
63 | Cc1ccc2cc(C#N)c(SCC(=O)NCc3ccco3)nc2c1 | 103%
64 | Cc1ccc(NCc2cc3cc4c(cc3n(CC(=O)Nc3ccc(C)cc3)c2=O)OCCO4)cc1 | 0% (active)
65 | CC(C)C(=O)N1CCN(c2ccc(NC(=O)c3ccccc3)cc2)CC1 | 95%
66 | CC1=C(C(=O)Nc2cccc(C(F)(F)F)c2)C2(CCCCC2)OC1=O | 88%
67 | Cc1cccc(NS(=O)(=O)c2ccc3nc(-c4ccccc4)[nH]c3c2)c1C | 129%
68 | Cc1ccc(N2CC(NC(=O)Cc3cccs3)CC2=O)cc1C (centres undefined) | 19%
69 | O=C(NCCCN1CCN(c2cccc(Cl)c2)CC1)c1cnn(-c2ccc(F)cc2)c1-n1cccc1 | 0% (active)
70 | CCN(C(=O)CSc1nc2ccccc2n1Cc1cc(C)ccc1C)c1ccccc1 | 72%
71 | CCc1ccc(NS(=O)(=O)c2ccc3[nH]cc(C(=O)NC4CCCC4)c(=O)c3c2)cc1 | 9% (active)
72 | Brc1ccc(-n2nc(-c3ccccc3)c3cnc4cc5c(cc4c32)OCO5)cc1 | 112%

Row | SMILES | survival
73 | O=C(Nc1ccc2nc3n(c(=O)c2c1)CCCCC3)C(=O)Nc1ccccc1F | 69%
74 | CCOC(=O)c1ccc(CN(Cc2ccc(OC)cc2)S(=O)(=O)c2cccc(C(F)(F)F)c2)cc1 | 73%
75 | CCOC(=O)c1c(SCC(=O)Nc2nc3ccccc3s2)nc(=O)[nH]c1C | 1% (active)
76 | COC(=O)C1=NN(C(=O)c2cccc(OC)c2)C(C)(O)C1 (centres undefined) | 123%
77 | COc1ccc(CNC(=O)Cn2c(SCC(=O)Nc3ccc(OC)cc3)nc3ccccc32)cc1 | 69%
78 | O=C(CSC1=Nc2ccccc2C2=NC(CC(=O)NC3CCCCC3)C(=O)N12)Nc1ccc(F)cc1 (centres undefined) | 71%
79 | Cc1ccc(C)c(N2CCN(c3nc4ccc(C(=O)c5ccccc5)cc4n4cnnc34)CC2)c1 | 100%
80 | O=C(NCc1ccc2c(c1)OCO2)C1CCN(c2ccc(S(=O)(=O)N3CCCC3)cc2)CC1 | 101%
81 | COc1ccc(Cn2c(=O)c3ccccc3n3c(-c4cccc(OC)c4OC)nnc23)cc1 | 87%
82 | Cc1ccc(OCc2nc3ccccc3n2CCOc2ccc(Cl)cc2)cc1 | 26% (active)
83 | Cc1ccccc1CCNC(=O)c1cc2cc(S(=O)(=O)N3CCCCC3)ccc2n1C | -3% (active)
84 | Cc1ccc(C(=O)Nc2sc3c(c2C(=O)NCc2ccco2)CCC(C(C)(C)C)C3)cc1 (centres undefined) | 70%
85 | O=C(Cn1c(=O)n(CCc2ccccc2)c(=O)c2cccnc21)Nc1ccc(F)cc1 | 80%
86 | COc1ccc(CNC(=O)CCS(=O)(=O)c2ccc3c(c2)CC(C)N3C(=O)C2CC2)cc1 (centres undefined) | 76%
87 | COc1ccc(N2CC(NC(=O)c3ccco3)CC2=O)cc1OC (centres undefined) | 68%
88 | COC(=O)c1scc(-c2ccc(C)cc2)c1S(=O)(=O)N1CCN(c2ccccc2)CC1 | 64%
89 | Cc1c(Cl)cccc1NC(=O)CCS(=O)(=O)c1ccc2c(c1)CC(=O)N2C | 85%
90 | COc1cccc(NC(=O)Cn2c(=O)n(CCc3cccc(C)c3)c(=O)c3ccccc32)c1 | 82%
91 | Cc1ccc(Nc2cc(-c3ccccc3)nc(C)n2)cc1 | 37%
92 | COc1ccc(C(=O)Nc2cccc(-c3cn4ccsc4n3)c2)cc1OC | 76%
93 | COc1ccc(NC(=O)N2CCN(S(=O)(=O)c3ccc4c(ccn4C)c3)CC2)c(OC)c1 | 87%
94 | COc1ccccc1OCc1ccc(C(=O)NCc2ccncc2)o1 | 116%

Source: PubChem BioAssay AID463173 (ICCB-Longwood Screening Facility, Harvard Medical School, 2010)
